# In the supplement of paper PMC7366291:
# Counter-ions that a name gives are not always drawn. ± gives the standard deviation of the averaged measurements.
# Tested on: Danio rerio Tg(wt1b:EGFP) embryo, pronephros
# Experiment: glomerular width (mean of left and right), fold change vs DMSO control; higher = wider glomerulus
# Conditions: 25 µM; exposure: 24-48 hpf
# Outline: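 Dechorionated Tg(wt1b:EGFP) zebrafish embryos were kept from 24 to 48 hpf at 28.5°C in HEPES-buffered E3 containing 0.003% PTU, 0.5% DMSO and 25 μM compound. The pronephroi were then imaged from the dorsal side in agarose-filled 96-well plates at 470 nm with 10 z-slices, and 16 reference points were placed by hand on maximum projections in Fiji so that a macro could calculate distances and angles. Values lying more than 2 SD from the mean of a feature were discarded. Every feature is given as a fold change against the mean of DMSO-treated embryos from the same day.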
row,Structure (SMILES),glomerular width
1,CCN(CC)CCc1nc(-c2ccccc2)no1 [Oxalamine citrate salt],0.933 ± 0.016
2,OCc1cc(C(O)CNCCCCCCOCCCCc2ccccc2)ccc1O (stereo not drawn) [Salmeterol],0.665 ± 0.017
3,CC(=O)OC(C)C[N+](C)(C)C (stereo not drawn) [Methacholine chloride],1.08 ± 0.0033
4,C=CC[N@@+]12CC[C@@]34c5ccccc5N5/C=C6/[C@H]7C[C@H]8[C@@]9(CC[N@@+]8(CC=C)C/C7=C/CO)c7ccccc7N(/C=C(/[C@@H](C[C@@H]31)/C(=C\CO)C2)[C@H]54)[C@@H]69 [Alcuronium chloride],1.03 ± 0.052
5,CC(C)(C)NC[C@H](O)COc1ccccc1C1CCCC1 [Penbutolol sulfate],0.988 ± 0.02
6,CS(=O)(=O)OCCCCOS(C)(=O)=O [Busulfan],0.97453 ± 0.00036
7,Cc1c(C)c2c(c(C)c1O)CCC(C)(C(=O)O)O2 (stereo not drawn) [Trolox],0.963 ± 0.058
8,CN1CCCCC1CCN1c2ccccc2Sc2ccc([S+](C)[O-])cc21 (stereo not drawn) [Mesoridazine besylate],0.916 ± 0.033
9,COC(=O)[C@H](c1ccccc1Cl)N1CCc2sccc2C1 [Clopidogrel],0.893 ± 0.055
10,CN(C)CCC[C@@]1(c2ccc(F)cc2)OCc2cc(C#N)ccc21 [Escitalopram oxalate],0.9778 ± 0.0032
11,Cc1ncc(C[n+]2csc(CCO)c2C)c(N)n1 [Thiamine hydrochloride],1.1 ± 0.036
12,C[C@@H]1C[C@H]2[C@@H]3C[C@H](F)C4=CC(=O)C=C[C@]4(C)[C@@]3(Cl)[C@@H](O)C[C@]2(C)[C@H]1C(=O)COC(=O)C(C)(C)C [Clocortolone pivalate],1.26 ± 0.019
13,COc1ccccc1O [Guaiacol],1.007 ± 0.0036
14,CCN(CC)CC(=O)Nc1c(C)cccc1C [Lidocaine hydrochloride],1.04 ± 0.015
15,O=C(Nc1ccccc1)OCC(CN1CCCCC1)OC(=O)Nc1ccccc1 (stereo not drawn) [Diperodon hydrochloride],0.984 ± 0.04
16,N#Cc1cc(NC(=O)C(=O)O)c(Cl)c(NC(=O)C(=O)O)c1 [Lodoxamide],0.9808 ± 0.0037
17,NC1CCN(c2nc3c(cc2F)c(=O)c(C(=O)O)cn3-c2ccc(F)cc2F)C1 (stereo not drawn) [Tosufloxacin hydrochloride],1.07 ± 0.074
18,NCCc1ccc(O)c(O)c1 [Dopamine hydrochloride],1.05 ± 0.054
19,CO[C@H]1/C=C/O[C@@]2(C)Oc3c(C)c(O)c4c(c3C2=O)C2=NC3(CCN(CC(C)C)CC3)NC2=C(NC(=O)/C(C)=C\C=C\[C@H](C)[C@H](O)[C@@H](C)[C@@H](O)[C@@H](C)[C@H](OC(C)=O)[C@@H]1C)C4=O [Rifabutin],0.94 ± 0.1
20,CC(C)NCC(O)c1ccc(NS(C)(=O)=O)cc1 (stereo not drawn) [Sotalol hydrochloride],1.03 ± 0.062
21,CC[C@@]1(O)C(=O)OCc2c1cc1n(c2=O)Cc2cc3c(CN(C)C)c(O)ccc3nc2-1 [Topotecan],0.793 ± 0.022
22,CCOC(=O)[C@H](CCc1ccccc1)N[C@@H](C)C(=O)N1Cc2ccccc2C[C@H]1C(=O)O [Quinapril hydrochloride],0.987 ± 0.012
23,CC(CN(C)C)CN1c2ccccc2CCc2ccccc21 (stereo not drawn) [Trimipramine maleate salt],1.06 ± 0.087
24,CCn1cc(C(=O)O)c(=O)c2cc(F)c(N3CCNCC3)cc21 [Norfloxacin],1.05 ± 0.037
25,NC(N)=Nc1nc(CSCC/C(N)=N/S(N)(=O)=O)cs1 [Famotidine],0.98 ± 0.038
26,CCc1cccc2c3c([nH]c12)C(CC)(CC(=O)O)OCC3 (stereo not drawn) [Etodolac],0.954 ± 0.025
27,COCCCOc1ccnc(C[S+]([O-])c2nc3ccccc3[nH]2)c1C (stereo not drawn) [Rabeprazole Sodium salt],1.01 ± 0.019
28,CCc1nc(N)nc(N)c1-c1ccc(Cl)cc1 [Pyrimethamine],1.15 ± 0.041
